Screening results from PubChem.
Most compounds without a hit are left out; they make up all but 18% or so of the library.
DT40 TDP1 no CPT: qHTS for Inhibitors of human tyrosyl-DNA phosphodiesterase 1 (TDP1): qHTS in cells in absence of CPT; DT40 Tdp1-/- hTDP1 cells, no CPT, ATP luminescence, 48 h; Potency, µM (titrated, usually from 46.2 µM), for inactives: top-dose activity change, negative = growth inhibition, usual class: inhibitors; 15% of 420,000 active; further: potency means the concentration at half of the fitted maximal effect; nearly all actives have a fitted effect of over 55% in size
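Stably hTDP1-transfected Tdp1-null chicken DT40 cells were treated with library compounds minus camptothecin and grown for at least 48 hr at 37 °C, after which cellular ATP was quantified by luminescence.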
VP16 counter: counter-screen for ROR gamma inhibitors: Gal4-VP16 reporter; Drosophila S2 Gal4-VP16 UAS-luciferase, luminescence, 20 h; Potency, µM (doses to about 53.6 µM), inactives show top-dose activity, negative = inhibition, usual class: inhibitors; 3.5% of 310,000 active;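 further: Gal4-VP16 expression switched on by copper sulfate through the metallothionein promoter; potency means the concentration at half of the fitted maximal effect; nearly all actives have a fitted effect of over 50% in size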
DT40 TDP1 CPT: DT40-hTDP1 cell growth loss with CPT; chicken DT40 Tdp1-/-;hTDP1 cells + 20 nM CPT, ATP luminescence, 48 h; Potency, µM (highest dose often 46.2 µM), for the others: top-dose activity change, negative = growth inhibition, usual class: inhibitors; 12% of 420,000 active; AID 686979; further: potency means the concentration at half of the fitted maximal effect; nearly all actives have a fitted effect of over 55% in size
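Chicken DT40 Tdp1-/- cells complemented with human TDP1, 400 cells/well, exposed to compounds plus 20 nM camptothecin for at least 48 h at 37 C; viability read as ATP content by CellTiter-Glo luminescence.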
IL-1B inflam inh: inflammasome signaling inhibition, IL-1 beta readout. activity change, % at 57.5 µM. THP-1 LPS/ATP IL-1B secretion, AlphaLISA, 16 h; hits give low values. 4.7% of 360,000 active; in the data active means activity change below about -50%; inconclusive means mostly about -30% to -49%
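Secreted IL-1B measured by AlphaLISA bead assay after 16 h compound exposure of THP-1 cells; compounds (final up to 57.5 uM) added 1 h before LPS (250 ng/mL) and ATP (1.25 mM) stimulation; lower signal means less secretion.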
LDHA inh: LDHA (human) enzyme inhibition; purified LDHA, NADH/diaphorase-resazurin fluorescence; hits give low values; activity change, % (values are at about 110 or 230 µM); P00338; 0.15% of 480,000 active; in the data active means activity change below about -30%; inconclusive means mostly about -25% to -30%;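 further: plate controls were DMSO wells for no effect and wells without enzyme for full effect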
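Remaining NADH was detected by diaphorase (0.133 mg/mL) converting 37 µM resazurin to fluorescent resorufin, read at 0 and 20 minutes. The preceding 5-minute room-temperature reaction used 2 nM LDHA, 0.2 mM sodium pyruvate and 0.06 mM NADH at pH 7.4.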
RORgamma inh: inhibitors of mouse ROR gamma transcriptional activity; P51450; Drosophila S2 Gal4-RORgamma UAS-luciferase reporter, 20 h; Potency, µM (doses to about 53.6 µM), for inactives: at the highest dose activity change, negative = inhibition, usual class: inhibitors; 5.4% of 310,000 active; AID 2551; further: potency means the concentration at half of the fitted maximal effect; nearly all actives have a fitted effect of over 60% in size
Target sequence (P51450 whole entry, looked up, the tested form may be a part): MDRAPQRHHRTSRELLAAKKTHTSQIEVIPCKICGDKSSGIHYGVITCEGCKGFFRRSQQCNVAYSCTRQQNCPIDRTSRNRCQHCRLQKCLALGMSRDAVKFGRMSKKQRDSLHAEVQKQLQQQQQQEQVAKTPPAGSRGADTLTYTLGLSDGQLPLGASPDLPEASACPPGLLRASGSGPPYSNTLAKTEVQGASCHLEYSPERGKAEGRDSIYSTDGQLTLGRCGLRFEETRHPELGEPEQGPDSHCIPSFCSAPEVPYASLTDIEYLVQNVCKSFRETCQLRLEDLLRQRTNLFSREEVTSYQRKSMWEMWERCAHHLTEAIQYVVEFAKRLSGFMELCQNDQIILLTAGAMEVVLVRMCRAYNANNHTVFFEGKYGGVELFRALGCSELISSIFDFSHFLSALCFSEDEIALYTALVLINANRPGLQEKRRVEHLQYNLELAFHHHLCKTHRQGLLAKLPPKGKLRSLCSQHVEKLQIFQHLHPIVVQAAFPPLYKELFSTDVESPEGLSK
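A Gal4/UAS one-hybrid system in insect cells: metallothionein-promoter Gal4–ROR gamma fusion plus Photinus luciferase reporter. Copper sulfate 700 uM final, 20 hr ambient incubation, luminescent detection after 10 min with reagent.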
* hit, by the source's call; ? = inconclusive; . = no result shown; [ ] = dose if it differs, or a comment. Unless noted, the call rests on the fitted dose curve; in most records, active means well fitted curve in the direction sought with a large enough effect; inconclusive means small, poorly fitted or top-dose-only effect, or another doubt; inactive means no such curve, though single readings can be large; an effect the other way counts as inactive or inconclusive. Unless noted, on the % scale 0 is the no-effect control and ±100 the full control effect.

SMILES	DT40 TDP1 no CPT	VP16 counter	DT40 TDP1 CPT	IL-1B inflam inh	LDHA inh	RORgamma inh
COc1ccc(Cl)cc1NC(=O)Cn1nc(Cc2ccncc2)c2ccccc2c1=O	23µM*	.	?	.	0	.
CCCCC(=O)Nc1ccc2nc(SCC(=O)N3CCCC3)sc2c1	21µM*	.	?	.	-3	.
Cc1ccc(CNC(=O)c2ccc3c(c2)NC(=O)C(CS(=O)(=O)Cc2cccc(F)c2)N3)cc1 (stereo unspecified)	4%	.	-10%	.	3	.
Cc1noc2ncnc(NCc3ccc(Cl)cc3)c12	16µM*	.	13µM*	.	0	.
COc1cc(OC)c(C=Cc2ccncn2)c(OC)c1	?	.	-6%	-9	-1	.
Cc1cccc(-c2nc(CN3CCCC(C(=O)NCCc4ccc(Cl)cc4)C3)c(C)o2)c1 (stereo unspecified)	8.2µM*	.	16µM*	.	3	.
S=c1[nH]nc(Cn2cnc3ccccc32)n1-c1ccccc1Cl	0%	-6%	3%	50	-1	18%
O=C(O)c1ccc(N2C(=O)C3C4c5ccccc5C(Br)(c5ccccc54)C3C2=O)cc1 (stereo unspecified)	-16%	-9%	31%	-8	-6	-2%
COC(=O)C1=C(C)N(c2ccc(Cl)cc2)/C(=C/c2cccs2)C1=O	13µM*	-1%	?	0	-12	0%
CCC(C)NC(=O)CSc1nc2n[nH]c(C)c2c(=N)n1-c1ccc(C)c(Cl)c1 (stereo unspecified)	1.6µM*	.	3.3µM*	.	3	.
COC(=O)c1c(C)oc2ccc(N(C(=O)c3ccncc3)S(=O)(=O)c3ccc(C)cc3C)cc12	4.1µM*	4.5µM*	2.6µM*	?	-3	?
CCCCCCCCCCCCCCCCn1cc[n+](CC(C)=O)c1	1.3µM*	-6%[10 µM]	0.65µM*	22	3	?
COc1ccc(OC)c(CCNc2nccn(-c3ccc(C)c(C)c3)c2=O)c1	21µM*	.	15µM*	.	-5	.
CCCCOc1ccc(CNC(=O)c2ncoc2-c2cccs2)cc1	.	.	.	.	-8	.
Cn1cc(/C=N/NC(=O)c2cccc([N+](=O)[O-])c2)c2ccccc21	-28%	?	2%	34	-7	0.5µM*
Cc1cccc(OCCN(C)C(=O)c2cc(=O)c3ccccc3o2)c1	.	.	.	.	-2	.
Cc1cc(C(=O)OCC(=O)NC2(C#N)CCCCC2)c2ccccc2n1	.	.	.	.	1	.
N#Cc1ccc(C23CC4(C2)[C@H](CN(Cc2ccc(C(F)(F)F)cc2)[C@@H]4c2ccccc2)C3c2ccc(Cl)nc2)cc1 (stereo partly specified)	.	-7%	.	.	.	2%
COCc1ccc(C(=O)N2CCCC(CCC(=O)NCc3ccccc3F)C2)o1 (stereo unspecified)	2.9µM*	6%	3.7µM*	42	-4	2%
CC1(C)N=C(N)N=C(N)N1c1cc(Cl)ccc1Cl	?	.	-11%	-19	-6	.
CCOC(=O)Cn1c2c(c(=N)c3ccccc31)CCC2	-18%	0%	-10%	16	3	-10%
NC1=CC(=O)CC1	.	.	.	.	2	.
COc1ccc(OC)c(NC(=O)CCCc2nnc3n(C(C)C)c(=O)c4sccc4n23)c1	?	.	-17%	.	4	.
CN(Cc1cccc2ncccc12)C(=O)c1cnn(-c2ncc3c(n2)-c2ccccc2CC3)c1C1CC1	16µM*	.	?	.	.	.
CC1CCN(S(=O)(=O)c2ccc(NC(=O)c3cc(=O)c4cc(Cl)ccc4o3)cc2)CC1	.	.	.	.	3	.
SMILES	DT40 TDP1 no CPT	VP16 counter	DT40 TDP1 CPT	IL-1B inflam inh	LDHA inh	RORgamma inh
CCOc1ccc(N=Cc2c(C)[nH]n(-c3nc4ccccc4[nH]3)c2=O)cc1	9.2µM*	?	10µM*	18	-6	14µM*
COc1ccccc1CNS(=O)(=O)c1ccc2c(c1)CC(C)N2C(=O)C1CC1 (stereo unspecified)	?	?	?	0	-4	27%
Cc1nn(CCc2nc(-c3ccc(OC(F)F)cc3)cs2)c2[nH]c(=O)cc(C(F)(F)F)c12	.	.	.	.	0	.
O=C(CN1C(=O)C2CC=CCC2C1=O)NCC(=O)Nc1ccc(F)c(F)c1 (stereo unspecified)	-1%	.	-18%	7	-6	.
Cc1cccc(Nc2nc(-c3ccccc3)nc3ccccc23)c1	-81%	.	?	.	-3	.
O=C(C1CC1)N(Cc1nc2ccccc2c(=O)[nH]1)Cc1cccs1	?	-1%	?	0	0	?
Cc1ccc(S(=O)(=O)N(C)CCc2noc(-c3ccccc3F)n2)c2nsnc12	.	.	.	.	-1	.
Oc1ccccc1C=Nc1ccccc1-c1nc2ccccc2[nH]1	16µM*	?	?	-3	-3	31%
O=C(NCc1ccccc1S(=O)(=O)N1CCOCC1)c1ccc(F)cc1	.	.	.	.	-5	.
CC(CCc1ccccc1)NC(=O)CSc1nc2cc(S(=O)(=O)N3CCOCC3)ccc2o1 (stereo unspecified)	.	.	.	.	-10	.
CCOC(=O)c1cccc(NC(=O)CCCn2c(C)c3cnn(-c4ccccc4)c(=O)c3c2C)c1	16µM*	.	18µM*	.	-1	.
Oc1c(CN2CCc3ccccc3C2)cc(Cl)c2cccnc12	5.8µM*	1.1µM*	5.8µM*	31	20	0.79µM*
COc1cc2c(cc1OC)CN(CC(=O)Nc1cc(C)cc(C)c1)CC2	.	.	.	.	10	.
ClCc1nc2ccccc2n1Cc1ccccc1	7.3µM*	-6%	10µM*	-2	-3	16%
O=C(COC(=O)c1ccc(-c2ccc([N+](=O)[O-])cc2)o1)Nc1ccc(Cl)cc1C(F)(F)F	.	.	.	.	2	.
CCOC(=O)c1ccc(-c2ccc(C3Nc4ccccc4C(=O)N3O)o2)cc1 (stereo unspecified)	?	?	?	71	-1	11µM*
COc1cccc(CNC(=O)c2ccc(N3CCOCC3)c(NC(=O)Nc3cc(F)ccc3F)c2)c1	.	.	.	.	1	.
O=C(CSc1nccc2ccccc12)N1CCN(Cc2ccc3c(c2)OCO3)CC1	?	.	?	-81*	-8	.
O=C(Cn1c(=O)oc2cc(S(=O)(=O)NCc3ccccc3)ccc21)Nc1cccc(F)c1	?	.	?	.	-16	.
Cc1ccc(C(=O)NNC(=O)CNS(=O)(=O)/C=C/c2ccccc2)cc1	.	.	.	.	-6	.
COc1cc(C(=O)Nc2ccc(NC(=O)c3ccc(Br)cc3)cc2)cc(OC)c1OC	-4%	.	-2%	.	-15	.
